The whole screen tested about 5,500 compounds, of which about 2,000 (36%) were called active. Roughly 18% stayed inconclusive and do not appear here. Rule as the data show it: active = normalized growth mostly below about 0.91 (no sharp cut-off); inconclusive = no clear call, values can overlap the other calls; inactive = mostly above about 0.92. This is one part of the list.
Test: chemical genetic growth profiling, strain panel (AID 1159580);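 also: tested at 20 µM; growth read once vehicle control cultures reached saturation at 30 °C; 1 = growth at the plate median or of vehicle wells; lower values mean less growth of the strain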
Conditions: growth OD
[1] = S. cerevisiae deletion strains, locus YDL101C, strain DUN1, active compounds read low
[2] = S. cerevisiae deletion strains, locus YHR030C, strain SLT2, active compounds read low

Measured: normalized growth

CSc1ccc(/C=C(\C)[N+](=O)[O-])cc1
active: S. cerevisiae deletion strains, locus YAR019C, strain CDC15, active compounds read low 0.0932 | S. cerevisiae deletion strains, locus YBL105C, strain PKC1, active compounds read low 0.0831 | S. cerevisiae deletion strains, locus YBR135W, strain CKS1, active compounds read low 0.0817 | S. cerevisiae deletion strains, locus YBR136W, strain MEC1, active compounds read low 0.0817 | S. cerevisiae deletion strains, locus YBR160W, strain CDC28, active compounds read low 0.0827 | S. cerevisiae deletion strains, locus YDL017W, strain CDC7, active compounds read low 0.0813 | S. cerevisiae deletion strains, locus YDL028C, strain MPS1, active compounds read low 0.0841 | [1] 0.1 | S. cerevisiae deletion strains, locus YDL108W, strain KIN28, active compounds read low 0.0841 | S. cerevisiae deletion strains, locus YDL214C, strain PRR2, active compounds read low 0.0925 | S. cerevisiae deletion strains, locus YDR052C, strain DBF4, active compounds read low 0.103 | S. cerevisiae deletion strains, locus YDR054C, strain cdc34, active compounds read low 0.0952 | S. cerevisiae deletion strains, locus YDR226W, strain ADK1, active compounds read low 0.09 | S. cerevisiae deletion strains, locus YDR477W, strain SNF1, active compounds read low 0.104 | S. cerevisiae deletion strains, locus YER123W, strain YCK3, active compounds read low 0.0983 | S. cerevisiae deletion strains, locus YER133W, strain GLC7, active compounds read low 0.0958 | S. cerevisiae deletion strains, locus YFL009W, strain cdc4, active compounds read low 0.0931 | S. cerevisiae deletion strains, locus YFL029C, strain CAK1, active compounds read low 0.0921 | S. cerevisiae deletion strains, locus YFR003C, strain YPI1, active compounds read low 0.0893 | S. cerevisiae deletion strains, locus YFR019W, strain FAB1, active compounds read low 0.092 | S. cerevisiae deletion strains, locus YFR028C, strain CDC14, active compounds read low 0.0831 | S. cerevisiae deletion strains, locus YGR040W, strain KSS1, active compounds read low 0.103 | S. cerevisiae deletion strains, locus YGR052W, strain FMP48, active compounds read low 0.138 | S. cerevisiae deletion strains, locus YGR092W, strain DBF2, active compounds read low 0.105 | [2] 0.132 | S. cerevisiae deletion strains, locus YHR079C, strain IRE1, active compounds read low 0.122 | S. cerevisiae deletion strains, locus YHR082C, strain KSP1, active compounds read low 0.141 | S. cerevisiae deletion strains, locus YHR205W, strain SCH9, active compounds read low 0.00725 | S. cerevisiae deletion strains, locus YIL147C, strain SLN1, active compounds read low 0.0876 | S. cerevisiae deletion strains, locus YJL095W, strain BCK1, active compounds read low 0.142 | S. cerevisiae deletion strains, locus YJL157C, strain FAR1, active compounds read low 0.084 | S. cerevisiae deletion strains, locus YJR016C, strain ILV3, active compounds read low 0.0861 | S. cerevisiae deletion strains, locus YJR066W, strain TOR1 (second series), active compounds read low 0.0953 | S. cerevisiae deletion strains, locus YJR066W, strain TOR1, active compounds read low 0.158 | S. cerevisiae deletion strains, locus YKL048C, strain ELM1, active compounds read low 0.106 | S. cerevisiae deletion strains, locus YKL067W, strain YNK1, active compounds read low 0.0912 | S. cerevisiae deletion strains, locus YKL101W, strain HSL1, active compounds read low 0.103 | S. cerevisiae deletion strains, locus YKL193C, strain SDS22, active compounds read low 0.0867 | S. cerevisiae deletion strains, locus YKL203C, strain TOR2, active compounds read low 0.115 | S. cerevisiae deletion strains, locus YLR113W, strain HOG1, active compounds read low 0.176 | S. cerevisiae deletion strains, locus YLR133W, strain CKI1, active compounds read low 0.0883 | S. cerevisiae deletion strains, locus YLR403W, strain SFP1, active compounds read low -0.00294 | S. cerevisiae deletion strains, locus YML070W, strain DAK1, active compounds read low 0.0932 | S. cerevisiae deletion strains, locus YMR001C, strain CDC5, active compounds read low 0.0857 | S. cerevisiae deletion strains, locus YMR205C, strain PFK2 (second series), active compounds read low 0.0912 | S. cerevisiae deletion strains, locus YMR277W, strain FCP1, active compounds read low 0.0923 | S. cerevisiae deletion strains, locus YNL006W, strain LST8, active compounds read low 0.088 | S. cerevisiae deletion strains, locus YNL020C, strain ARK1, active compounds read low 0.0937 | S. cerevisiae deletion strains, locus YNL161W, strain CBK1, active compounds read low 0.0836 | S. cerevisiae deletion strains, locus YNL183C, strain NPR1, active compounds read low 0.129 | S. cerevisiae deletion strains, locus YNL207W, strain RIO2, active compounds read low 0.0937 | S. cerevisiae deletion strains, locus YNL222W, strain SSU72, active compounds read low 0.0888 | S. cerevisiae deletion strains, locus YNL307C, strain MCK1 (second series), active compounds read low 0.103 | S. cerevisiae deletion strains, locus YOL078W, strain AVO1, active compounds read low 0.0847 | S. cerevisiae deletion strains, locus YOL136C, strain PFK27, active compounds read low 0.0905 | S. cerevisiae deletion strains, locus YOR061W, strain CKA2, active compounds read low 0.0875 | S. cerevisiae deletion strains, locus YOR119C, strain RIO1, active compounds read low 0.109 | S. cerevisiae deletion strains, locus YOR231W, strain MKK1, active compounds read low 0.137 | S. cerevisiae deletion strains, locus YOR329C, strain SCD5, active compounds read low 0.0819 | S. cerevisiae deletion strains, locus YPL031C, strain PHO85, active compounds read low 0.11 | S. cerevisiae deletion strains, locus YPL153C, strain RAD53, active compounds read low 0.112 | S. cerevisiae deletion strains, locus YPL204W, strain HRR25, active compounds read low 0.0976 | S. cerevisiae deletion strains, locus YPL209C, strain IPL1, active compounds read low 0.0829 | S. cerevisiae deletion strains, locus YPL256C, strain CLN2, active compounds read low 0.156 | S. cerevisiae deletion strains, locus YPR025C, strain CCL1, active compounds read low 0.0822 | S. cerevisiae deletion strains, locus YPR106W, strain ISR1, active compounds read low 0.0856 | S. cerevisiae deletion strains, locus YPR111W, strain DBF20, active compounds read low 0.188 | S. cerevisiae deletion strains, strain NNK1, active compounds read low 0.0909 | S. cerevisiae deletion strains, strain TSCII, active compounds read low 0.0882

CC(=O)N/C(=C/c1ccc2c(c1)OCO2)C(=O)O
inactive: S. cerevisiae deletion strains, locus YAL013W, strain DEP1, active compounds read low 1.01 | S. cerevisiae deletion strains, locus YBR229C, strain ROT2, active compounds read low 1 | S. cerevisiae deletion strains, locus YCL061C, strain MRC1, active compounds read low 1.02 | [1] 1 | S. cerevisiae deletion strains, locus YDR150W, strain NUM1, active compounds read low 0.915 | S. cerevisiae deletion strains, locus YEL061C, strain CIN8, active compounds read low 1.02 | S. cerevisiae deletion strains, locus YGR078C, strain PAC10, active compounds read low 1 | S. cerevisiae deletion strains, locus YGR229C, strain SMI1, active compounds read low 1.02 | [2] 1.06 | S. cerevisiae deletion strains, locus YHR087W, strain rtc3, active compounds read low 1 | S. cerevisiae deletion strains, locus YJL187C, strain SWE1, active compounds read low 1.01 | S. cerevisiae deletion strains, locus YJR043C, strain POL32, active compounds read low 1.01 | S. cerevisiae deletion strains, locus YJR075W, strain HOC1, active compounds read low 1.02 | S. cerevisiae deletion strains, locus YKL190W, strain CNB1, active compounds read low 1.01 | S. cerevisiae deletion strains, locus YLR039C, strain RIC1, active compounds read low 1.07 | S. cerevisiae deletion strains, locus YLR058C, strain SHM2 (second series), active compounds read low 1.01 | S. cerevisiae deletion strains, locus YLR085C, strain ARP6, active compounds read low 1.02 | S. cerevisiae deletion strains, locus YLR262C, strain YPT6, active compounds read low 1.07 | S. cerevisiae deletion strains, locus YML094W, strain GIM5, active compounds read low 1.01 | S. cerevisiae deletion strains, locus YMR219W, strain ESC1, active compounds read low 1 | S. cerevisiae deletion strains, locus YMR263W, strain SAP30, active compounds read low 1.01 | S. cerevisiae deletion strains, locus YNL153C, strain GIM3, active compounds read low 1.01 | S. cerevisiae deletion strains, locus YNL298W, strain CLA4 (second series), active compounds read low 1.01 | S. cerevisiae deletion strains, locus YNL322C, strain KRE1, active compounds read low 1 | S. cerevisiae deletion strains, locus YNR030W, strain Alg12, active compounds read low 1.01 | S. cerevisiae deletion strains, locus YOL006C, strain TOP1, active compounds read low 1.04 | S. cerevisiae deletion strains, locus YPL055C, strain LGE1, active compounds read low 0.87 | S. cerevisiae deletion strains, locus YPL241C, strain CIN2, active compounds read low 1 | S. cerevisiae deletion strains, locus YPR135W, strain CTF4, active compounds read low 0.998 | S. cerevisiae strains, strain wild type, active compounds read low 1.02

From PubChem BioAssay AID1159580 (chemical genetic matrix, 2015)
